Test systems include NCI-H23 lung; NCI-H226 lung; NCI-H322M lung; HOP-62 NSCLC; NCI-H460 lung; HOP-92 NSCLC; NCI-H522 lung; A549/ATCC NSCLC; 786-0 renal; COLO 205 colon.
What all share (assay): NCI-60 one-dose screen, 48 h (100 = growth as untreated, 0 = no growth, -100 = all killed)
Conditions in all cases: 10 µM unless noted

Compounds without any hit were thinned out: in the full panel of roughly 83,000, 20% have a hit.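 Growth was measured after 48 h exposure to one concentration of compound in 96-well plates. Values under 10 count as active.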 Values without a mark were called inactive. Active and inactive are the calls of the source.

On to `Cn1cc(-c2nonc2-c2c[nH]c3ccc(Br)cc23)c2cc(Br)ccc21`, for which the growth in the test with NCI-H23 lung is 39.9%; in the test with NCI-H226 lung, 44.8%; with NCI-H322M lung, 32.1%; with HOP-62 NSCLC, 29.1%; with NCI-H460 lung it was 13.3%; with HOP-92 NSCLC, 55.6%. In addition, the growth in the test on NCI-H522 lung was 24.3%; with A549/ATCC NSCLC it was 30.8%; with 786-0 renal, 34.3%; in the test with COLO 205 colon, 49.1%.
Regarding `O=S(=O)(Nc1ccccc1)c1ccc(C2CC3(Cl)C(Cl)=C(Cl)C2(Cl)C3(Cl)Cl)cc1` (stereo not given), the growth was 22.1% in the test on NCI-H23 lung; 74.3% with NCI-H226 lung; 61.5% in the test on NCI-H322M lung; 51.4% in the test on HOP-62 NSCLC; 21.1% in the test on NCI-H460 lung; -10.3% (active) in the test on HOP-92 NSCLC. Further, the growth in the test on NCI-H522 lung was 29.9%; in the test on A549/ATCC NSCLC it was 30.2%; with 786-0 renal, 32.4%; in the test with COLO 205 colon it was 29.2%.
Consider `O=C(Cn1c2c(c3ccccc31)CCCC2)Nc1ccc(-c2nc3ccccc3s2)cc1`, for which the growth with NCI-H23 lung was 94.5%; with NCI-H226 lung it was 106%; with NCI-H322M lung, 101%; in the test with HOP-62 NSCLC, 102%; with NCI-H460 lung, 101%; in the test with HOP-92 NSCLC, 89.6%. For the same compound, the growth in the test with NCI-H522 lung was 94.9%; in the test with A549/ATCC NSCLC it was 105%; in the test with 786-0 renal, 109%; in the test on COLO 205 colon, 104%.
Turning to `COC(=O)c1c2c(c(C)[n+]([O-])c1C)C(=O)C(NCc1ccc(Cl)cc1)=CC2=O`, the growth in the test on NCI-H23 lung is 59%; with NCI-H226 lung, 92.6%; in the test with NCI-H322M lung it was 64.3%; in the test on HOP-62 NSCLC it was 78.2%; with NCI-H460 lung, 51.8%; with HOP-92 NSCLC, 107%. Also, the growth is 42% in the test with NCI-H522 lung, 66.9% with A549/ATCC NSCLC, 74% with 786-0 renal and 9.79% (active) in the test with COLO 205 colon.
In the case of `COc1ccc(C/C(C)=C(/c2ccc(OCCN3CCCCC3)cc2)c2ccc(OC(=O)NCc3ccccc3)cc2)cc1`, the growth in the test with NCI-H23 lung is -84.6% (active); in the test on NCI-H226 lung, -70% (active); in the test with NCI-H322M lung it was -81.7% (active); in the test on HOP-62 NSCLC it was -89.2% (active); in the test with NCI-H460 lung it was -90% (active); with HOP-92 NSCLC, -92.7% (active). Also, the growth is -80.9% (active) in the test with NCI-H522 lung, -93.4% (active) in the test with A549/ATCC NSCLC, -91.6% (active) with 786-0 renal and -90.4% (active) in the test with COLO 205 colon.
On to `Cc1ccc(C(C(N)=O)C(C(N)=O)c2ccccc2)cc1` (stereo not given), for which the growth in the test with NCI-H23 lung is 111%; in the test on NCI-H226 lung it was 109%; in the test with NCI-H322M lung, 121%; in the test with HOP-62 NSCLC, 111%; in the test on NCI-H460 lung, 112%; with HOP-92 NSCLC, 99.5%. The growth with NCI-H522 lung was 102%; in the test on A549/ATCC NSCLC, 95.3%; with 786-0 renal, 102%; in the test on COLO 205 colon it was 115%.
In the case of `COc1ccc(C(c2cc(OC)c(OC)c(OC)c2)N2CCN(c3ccccc3)CC2)cc1` (stereo not given), the growth with NCI-H23 lung was 84.4%; with NCI-H226 lung, 101%; with NCI-H322M lung it was 83.7%; with HOP-62 NSCLC, 88.9%; in the test on NCI-H460 lung, 96.9%; in the test with HOP-92 NSCLC, 86.7%. The growth is 56.5% with NCI-H522 lung, 85.7% in the test on A549/ATCC NSCLC, 101% in the test with 786-0 renal and 92.7% in the test on COLO 205 colon.
For `Cn1c(=O)c2c(nc(NC3=NS(=O)(=O)c4ccccc43)n2CC(=O)N2CCc3ccccc32)n(C)c1=O`, the growth in the test on NCI-H23 lung is 87.2%; with NCI-H226 lung, 98.8%; in the test with NCI-H322M lung, 100%; in the test with HOP-62 NSCLC, 94.4%; with NCI-H460 lung it was 100%; in the test with HOP-92 NSCLC it was 109%. The growth is 97.5% in the test on NCI-H522 lung, 99.3% in the test with A549/ATCC NSCLC, 97.3% in the test with 786-0 renal and 101% with COLO 205 colon.
Regarding `Cn1c(-c2ccc(Br)cc2)c(O)c(=O)c2c(F)cccc21`, the growth with NCI-H23 lung is 48.4%; with NCI-H226 lung, 62.9%; with NCI-H322M lung, 53.5%; with HOP-62 NSCLC, 34%; with NCI-H460 lung it was 20.5%; in the test with HOP-92 NSCLC, 137%. Besides, the growth was 54% in the test with NCI-H522 lung, 45.9% with A549/ATCC NSCLC, 42.7% in the test with 786-0 renal and 7.68% (active) in the test with COLO 205 colon.
For `Cc1ccc(Cl)cc1Nc1nc(C(F)(F)F)ccc1C(=O)N/N=C/c1cccnc1`, the growth is 37.4% with NCI-H23 lung; 30.7% with NCI-H226 lung; 25.1% in the test with NCI-H322M lung; 29.4% with HOP-62 NSCLC; 18.3% with NCI-H460 lung; 11.3% with HOP-92 NSCLC. In addition, the growth in the test with NCI-H522 lung was -5.81% (active); with A549/ATCC NSCLC it was 27.5%; with 786-0 renal, 2.05% (active); with COLO 205 colon it was 38.9%.
Take `COc1cc(CNC(=O)CCCC/C=C/C(C)C)ccc1OCc1nnc(Nc2ccc([N+](=O)[O-])cc2)o1`: the growth in the test on NCI-H23 lung is 54.9%; in the test on NCI-H226 lung, 62.1%; in the test with NCI-H322M lung it was 57.6%; with HOP-62 NSCLC, 67.6%; in the test with NCI-H460 lung, 33.5%; in the test with HOP-92 NSCLC, -2.56% (active). The growth in the test with NCI-H522 lung was 73%; in the test on A549/ATCC NSCLC it was 49%; in the test with 786-0 renal, 22.2%; with COLO 205 colon, 70.9%.
Take `CCCCOC(=O)OCc1cc(=O)c(O)co1`: the growth was 95.3% with NCI-H23 lung; 94.3% in the test with NCI-H226 lung; 94.1% in the test on NCI-H322M lung; 109% in the test on HOP-62 NSCLC; 101% with NCI-H460 lung; 107% in the test on HOP-92 NSCLC. Also, the growth was 91.1% in the test with NCI-H522 lung, 102% with A549/ATCC NSCLC, 98.6% in the test on 786-0 renal and 111% with COLO 205 colon.
Consider `CCOC(=O)c1c2c(n3ccc(C)cc13)C(=O)c1ccccc1C2=O`, for which the growth was 85.5% with NCI-H23 lung; 98.1% in the test with NCI-H226 lung; 77% in the test with NCI-H322M lung; 106% with HOP-62 NSCLC; 58.7% in the test with NCI-H460 lung; 87.8% in the test with HOP-92 NSCLC. For the same compound, the growth in the test with NCI-H522 lung was 70.5%; with A549/ATCC NSCLC, 62.5%; with 786-0 renal, 97.3%; with COLO 205 colon it was 108%.
